Results on 63 molecules are retold here after the antibiotic and cytotoxicity screens of Wong et al. (2023).

The campaign covered roughly 39,000 compounds. About 1,500 (3.8%) were called active. Shown is part of a subset that was picked to be rich in actives.

This test relates to HSkMC (human skeletal muscle cells). Put plainly: cytotoxicity call (relative viability < 0.9). To be noted: 10 µM.
Regarding `C[C@@H]1CN([C@@H](C)CO)C(=O)c2cccc(NC(=O)C3CCCCC3)c2O[C@H]1CN(C)Cc1ccc(Oc2ccccc2)cc1`, the cytotoxicity call is “inactive”. `CCCN(C)C[C@@H]1OCCCC[C@@H](C)Oc2ccc(NC(=O)Nc3ccc(C(F)(F)F)cc3)cc2C(=O)N([C@H](C)CO)C[C@@H]1C`: the cytotoxicity call was “inactive”. Consider `COc1ccc(-c2coc3cc(O)cc(OC)c3c2=O)cc1`, for which the cytotoxicity call is “inactive”.

As to `C[C@H](CO)N1C[C@H](C)[C@@H](CN(C)C(=O)c2ccncc2)OCCCC[C@H](C)Oc2ccc(NS(C)(=O)=O)cc2C1=O`, the cytotoxicity call is “inactive”.

Take `C[C@H](CO)N1C[C@H](C)[C@@H](CN(C)C(=O)Nc2ccc(F)cc2)OCCCC[C@H](C)Oc2ccc(NC(=O)Nc3cccc4ccccc34)cc2C1=O`: the cytotoxicity call is “inactive”. Take `C[C@H]1CN([C@@H](C)CO)C(=O)Cc2cc(NC(=O)Cc3cn(C)c4ccccc34)ccc2O[C@@H]1CN(C)Cc1ccc(C(F)(F)F)cc1`: the cytotoxicity call is “active”. To `NNCCc1ccccc1` belongs “inactive”; to `C[C@@H]1CN([C@H](C)CO)C(=O)c2cc(NC(=O)Cc3cn(C)c4ccccc34)ccc2O[C@@H]1CN(C)Cc1ccc(Cl)c(Cl)c1`, “active”; to `C[C@@H]1CN([C@@H](C)CO)C(=O)CCCn2cc(nn2)CO[C@@H]1CN(C)S(=O)(=O)c1ccc2c(c1)OCCCO2`, “inactive”.

With `Cc1oc(C(C)(C)C)cc1C(=O)Nc1ccc(C(C)C)cc1`, the cytotoxicity call was “inactive”. Turning to `COC1=CC(=O)c2ccccc2C1=O`, the cytotoxicity call was “inactive”.

Regarding `C[C@H]1CN([C@@H](C)CO)C(=O)c2cccc(NC(=O)Nc3ccc4c(c3)OCO4)c2O[C@H]1CN(C)S(=O)(=O)c1cn(C)cn1`, the cytotoxicity call was “inactive”.

With `C[C@@H]1CCCCO[C@H](CN(C)Cc2ccncc2)[C@@H](C)CN([C@H](C)CO)C(=O)c2cc(NS(C)(=O)=O)ccc2O1`, the cytotoxicity call was “inactive”. To `C[C@@H]1CN([C@@H](C)CO)C(=O)c2cccc(NC(=O)CCCCCC(=O)Nc3ccccc3N)c2O[C@H]1CN(C)S(=O)(=O)c1cn(C)cn1` belongs “inactive”; to `C[C@@H]1CN([C@@H](C)CO)C(=O)c2cccc(NC(=O)CCCCCC(=O)Nc3ccccc3N)c2O[C@H]1CN(C)Cc1ccc(-c2ccccc2)cc1`, “inactive”; to `Cc1noc(C)c1S(=O)(=O)Nc1ccc2c(c1)CC(=O)N([C@@H](C)CO)C[C@@H](C)[C@@H](CN(C)S(=O)(=O)c1cccs1)O2`, “inactive”.

Consider `C[C@@H]1CCCCO[C@H](CN(C)CC2CCCCC2)[C@H](C)CN([C@@H](C)CO)C(=O)c2cc(NC(=O)Nc3ccc(F)cc3)ccc2O1`, for which the cytotoxicity call was “inactive”. With `COC(=O)C1=C(C)NC(C)=C(C(=O)OCCCN2CCC(c3ccccc3)(c3ccccc3)CC2)[C@H]1c1cccc([N+](=O)[O-])c1`, the cytotoxicity call is “active”. Regarding `CCS(=O)(=O)Nc1ccc2c(c1)C(=O)N(C)[C@@H]1CC[C@H](CC(=O)NCCCN3CCOCC3)O[C@@H]1CO2`, the cytotoxicity call is “inactive”. In the case of `Cc1ccc(S(=O)(=O)Nc2ccc3c(c2)CC(=O)N([C@H](C)CO)C[C@@H](C)[C@@H](CN(C)Cc2ccc(Cl)c(Cl)c2)O3)cc1`, the cytotoxicity call is “active”. To `C[C@@H]1CCCCO[C@H](CN(C)CC2CCCCC2)[C@H](C)CN([C@@H](C)CO)C(=O)c2cc(NC(=O)Nc3ccccc3)ccc2O1` belongs “inactive”; to `C[C@H]1CN([C@@H](C)CO)C(=O)c2cccc(NC(=O)c3nc4ccccc4s3)c2O[C@H]1CN(C)S(C)(=O)=O`, “inactive”. To `Cc1noc(C)c1NC(=O)Nc1cccc2c1O[C@@H](CN(C)C(=O)Nc1ccc(C(F)(F)F)cc1)[C@H](C)CN([C@H](C)CO)C2=O` belongs “inactive”; to `COc1ccc(S(=O)(=O)Nc2ccc3c(c2)CC(=O)N([C@@H](C)CO)C[C@@H](C)[C@@H](CN(C)C(=O)Nc2c(C)noc2C)O3)cc1`, “inactive”. In the case of `CN(C)CC#Cc1ccc([C@H]2[C@@H](CO)N3CCCCN(C(=O)CN(C)C)C[C@H]23)cc1`, the cytotoxicity call was “inactive”. As to `Cc1cccc[n+]1C`, the cytotoxicity call was “inactive”. Take `CCOC(=O)[C@H]1C/C=C/C[C@H](C(=O)OCC)C(=O)O[C@H]2[C@@H](OC)O[C@H](CO)[C@@H](OC(=O)c3c(OC)cccc3OC)[C@@H]2OC1=O`: the cytotoxicity call is “inactive”.

With `C[C@H](CO)N1C[C@H](C)[C@@H](CN(C)Cc2ccc(Cl)c(Cl)c2)OCCCC[C@H](C)Oc2ccc(NC(=O)c3ccccc3)cc2C1=O`, the cytotoxicity call is “inactive”. In the case of `C[C@@H]1CN([C@H](C)CO)C(=O)c2cc(N(C)C)ccc2O[C@@H](C)CCCCO[C@H]1CN(C)Cc1ccc(C(=O)Nc2ccccc2N)cc1`, the cytotoxicity call is “inactive”. For `C[C@H]1CCCCO[C@H](CN(C)C(=O)Cc2ccccc2)[C@@H](C)CN([C@@H](C)CO)C(=O)c2cc(NS(=O)(=O)c3ccc(Cl)cc3)ccc2O1`, the cytotoxicity call is “active”.

On to `CNC(=O)C[C@@H]1CC[C@@H]2[C@H](COC[C@H](O)CN2C(=O)c2ccccn2)O1`, for which the cytotoxicity call is “inactive”. Regarding `Cc1noc(C)c1NC(=O)Nc1ccc2c(c1)C(=O)N([C@H](C)CO)C[C@H](C)[C@H](CN(C)Cc1ccc(Oc3ccccc3)cc1)O2`, the cytotoxicity call was “inactive”. `C[C@H]1CCCCO[C@H](CN(C)Cc2ccccc2)[C@@H](C)CN([C@@H](C)CO)C(=O)c2cc(NC(=O)Nc3cccc4ccccc34)ccc2O1`: the cytotoxicity call is “active”. Take `C[C@@H]1CN([C@@H](C)CO)C(=O)c2cc(NC(=O)C3CCCCC3)ccc2O[C@@H]1CN(C)Cc1ccc(-c2ccccc2)cc1`: the cytotoxicity call was “active”. Take `COc1ccc(NC(=O)Nc2ccc3c(c2)C(=O)N([C@@H](C)CO)C[C@@H](C)[C@H](CN(C)S(=O)(=O)c2ccc(F)cc2)OCCCC[C@@H](C)O3)cc1`: the cytotoxicity call is “inactive”.

In the case of `C[C@@H]1CCCCO[C@H](CN(C)Cc2ccccc2)[C@H](C)CN([C@@H](C)CO)C(=O)c2cc(NC(=O)Nc3cccc4ccccc34)ccc2O1`, the cytotoxicity call was “active”.

Take `COc1ccc(CN(C)C[C@@H]2OCCCC[C@@H](C)Oc3ccc(NC(=O)Nc4ccc(F)cc4)cc3C(=O)N([C@@H](C)CO)C[C@H]2C)cc1`: the cytotoxicity call is “inactive”.

Regarding `COc1ccc(O)c(N)c1`, the cytotoxicity call is “inactive”. For the molecule `CN1C(=O)c2cc(NC(=O)C3CCCC3)ccc2OC[C@@H]2O[C@H](CC(=O)NCCc3ccncc3)CC[C@@H]21`, the cytotoxicity call was “inactive”. As to `CCO[C@H]1OC(C(=O)N2CCN(Cc3ccccc3)CC2)=C[C@@H](C)[C@@H]1CCCOC(=O)NCCCCCC(=O)NO`, the cytotoxicity call is “inactive”. With `CN(C)C(=O)c1ccc(-c2cccc(-c3nc(C(=O)NCc4ccccc4)cc4c3[C@H](CCO)N([S@@](=O)C(C)(C)C)C4)c2)cc1`, the cytotoxicity call was “inactive”.

`CC(=O)Oc1ccccc1C(=O)Nc1ccccc1`: the cytotoxicity call is “inactive”.

Consider `O=C(C[C@H]1CC[C@@H]2[C@H](COC[C@H](O)CN2C(=O)Nc2ccc(Cl)c(Cl)c2)O1)NCc1ccc(Cl)c(Cl)c1`, for which the cytotoxicity call was “inactive”.

For `CC(C)NC(=O)Nc1ccc2c(c1)C(=O)N([C@@H](C)CO)C[C@@H](C)[C@@H](CN(C)S(=O)(=O)c1ccc(F)cc1)O2`, the cytotoxicity call is “inactive”.

On to `C[C@H](CO)N1C[C@H](C)[C@H](CN(C)Cc2ccc(C(F)(F)F)cc2)OCCCC[C@H](C)Oc2ccc(NC(=O)Nc3ccccc3)cc2C1=O`, for which the cytotoxicity call was “inactive”.

With `C[C@@H]1CN([C@@H](C)CO)C(=O)c2cc(NS(C)(=O)=O)ccc2O[C@@H]1CN(C)Cc1ccc(C(F)(F)F)cc1`, the cytotoxicity call is “inactive”. Take `CN1C(=O)c2cc(NC(=O)c3ccc(C(F)(F)F)cc3)ccc2OC[C@@H]2O[C@H](CC(=O)NC3Cc4ccccc4C3)CC[C@@H]21`: the cytotoxicity call is “inactive”. In the case of `C[C@@H]1CN([C@H](C)CO)C(=O)c2cc(NC(=O)Nc3ccc(C(F)(F)F)cc3)ccc2O[C@@H]1CN(C)S(=O)(=O)c1ccc(F)cc1`, the cytotoxicity call was “active”.

Take `C[C@@H]1CN([C@H](C)CO)C(=O)c2cc(C#Cc3ccccc3F)cnc2O[C@@H]1CN(C)C(=O)Cc1ccncc1`: the cytotoxicity call is “inactive”.

For `C[C@@H]1CN([C@H](C)CO)C(=O)c2cc(NC(=O)Nc3ccc(C(F)(F)F)cc3)ccc2O[C@@H]1CN(C)S(=O)(=O)c1ccc(Cl)cc1`, the cytotoxicity call is “active”. For the molecule `Cc1cccnc1[C@H](c1ccc(F)cc1)N(C)C(=O)C1CCN(CCOc2ccc(Cl)cc2Cl)CC1`, the cytotoxicity call is “active”. To `C[C@@H]1CCCCO[C@H](CN(C)C(=O)c2ccccc2)[C@H](C)CN([C@@H](C)CO)C(=O)c2cc(NS(=O)(=O)c3ccccc3)ccc2O1` belongs “inactive”. To `C[C@@H]1CCCCO[C@@H](CN(C)Cc2ccc(C(F)(F)F)cc2)[C@H](C)CN([C@@H](C)CO)C(=O)c2cc(NC(=O)CCC(F)(F)F)ccc2O1` belongs “inactive”; to `COc1ccc(NC(=O)N(C)C[C@@H]2Oc3c(NC(=O)Nc4ccc(C(F)(F)F)cc4)cccc3C(=O)N([C@H](C)CO)C[C@@H]2C)cc1`, “inactive”. To `NC(=O)NCC#Cc1ccc2c(c1)[C@]1(C(=O)N2)[C@H](c2ccccc2OCCO)N2[C@H](c3ccccc3)[C@H](c3ccccc3)OC(=O)[C@H]2[C@@H]1C(=O)N1CCCCCCC1` belongs “inactive”; to `C[C@@H]1CN([C@@H](C)CO)C(=O)c2cc(NS(=O)(=O)c3cccs3)ccc2O[C@@H](C)CCCCO[C@@H]1CN(C)C(=O)Nc1ccccc1`, “inactive”; to `C[C@@H]1CN([C@H](C)CO)C(=O)c2cccc(NC(=O)c3ccc(-c4nccs4)cc3)c2O[C@H]1CN(C)Cc1ccc(Cl)c(Cl)c1`, “inactive”. Consider `C[C@@H]1CN([C@@H](C)CO)C(=O)Cc2cc(NS(=O)(=O)c3ccc(Cl)cc3)ccc2O[C@H]1CN(C)Cc1ccc(Cl)c(Cl)c1`, for which the cytotoxicity call was “active”. Regarding `C[C@H]1CN=C(NS(=O)(=O)c2ccccc2)N1`, the cytotoxicity call is “inactive”. Consider `COc1ccc(NC(=O)N(C)C[C@@H]2Oc3ccc(NC(=O)CCCCCC(=O)Nc4ccccc4N)cc3C(=O)N([C@H](C)CO)C[C@@H]2C)cc1`, for which the cytotoxicity call was “inactive”. Consider `CC(C)NC(=O)N(C)C[C@H]1Oc2c(NS(=O)(=O)c3ccc(Cl)cc3)cccc2C(=O)N([C@@H](C)CO)C[C@@H]1C`, for which the cytotoxicity call is “inactive”. On to `C[C@@H]1CN([C@@H](C)CO)C(=O)c2cccc(NS(C)(=O)=O)c2O[C@@H]1CN(C)S(C)(=O)=O`, for which the cytotoxicity call was “inactive”.

With `C[C@H](CO)N1C[C@H](C)[C@H](CN(C)Cc2ccc(Cl)c(Cl)c2)OCCCC[C@H](C)Oc2ccc(NC(=O)NC3CCCCC3)cc2C1=O`, the cytotoxicity call was “inactive”.
